Several values for one entry are separate records, joined by “and”; a condition that tells them apart may be missing. Equal values may be shown once. More than one record can exist for a structure, and the calls need not agree. Activity calls are given as the source filed them. Rule for the calls: active = hit-call score of the fitted dose curve at least 0.9, where 1 is the maximum; inactive = score below 0.9.
The compounds below were run on TIMP metallopeptidase inhibitor 1 (TIMP1), TIMP1 (gene 7076) (assay: BSK_MyoF_TIMP1: BioMAP Diversity Plus: MyoF Assay for TIMP metallopeptidase inhibitor 1 (TIMP1) Biomarker Activity (AID 2284269)). Settings: primary human lung fibroblasts.
In short: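 TIMP-1 levels were determined by ELISA in human lung fibroblasts treated for 24 h. DMSO served as negative control and baseline for upward curve fitting.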

SMILES | AC50 | outcome
CC/C=C\C/C=C\C/C=C\CCCCCCCC(=O)OC | 20 µM (active) | –
CC(C)[N+](C)(CCOC(=O)C1c2ccccc2Oc2ccccc21)C(C)C | – | inactive
COc1ccc(C(=O)c2ccccc2)c(O)c1 | – | inactive
C[N+](C)(C)CCCNS(=O)(=O)C(F)(F)C(F)(F)C(F)(F)C(F)(F)C(F)(F)C(F)(F)C(F)(F)C(F)(F)F | – | inactive
Fc1ccc(Br)cc1 | – | inactive
Nc1cccc(N)n1 | – | inactive
O=C(O)C(F)(F)C(F)(F)C(F)(F)C(F)(F)C(=O)O | – | inactive
CC1=CC=C(C(C)C)CC1 | – | inactive
CC(c1cc(C(C)(C)C)cc(C(C)(C)C)c1O)c1cc(C(C)(C)C)cc(C(C)(C)C)c1O | – | inactive
O=C1CCCCCCCCCCCN1 | – | inactive
CCc1cccc(C)c1N(C(=O)CS(=O)(=O)O)C(C)COC (configuration not stated) | – | inactive
Clc1cc(Cl)c(Cl)c(Cl)c1Cl | – | inactive
CCCCC1C(=O)N(c2ccccc2)N(c2ccccc2)C1=O | – | inactive
O=C(Oc1ccccc1)c1ccccc1C(=O)Oc1ccccc1 | – | inactive
CCC1(C)C(=O)N(Cl)C(=O)N1Cl (configuration not stated) | – | inactive
CC(Cl)COP(=O)(OCC(C)Cl)OCC(C)Cl (configuration not stated) | – | inactive
CCCCCCCCC(CO)CCCCCC (configuration not stated) | – | inactive
C=CC(=O)NCOCCCC | – | inactive
CCNc1nc(NC(C)(C)C)nc(OC)n1 | – | inactive
CCCCCCC=O | – | inactive
C=CCCCCCCCCC=O | – | inactive

What follows are compounds tested on Intercellular Adhesion Molecule 1 (ICAM1), ICAM1 (gene 3383) (assay: BSK_BE3C_ICAM1: BioMAP Diversity Plus: BE3C Assay for Intercellular Adhesion Molecule 1 (ICAM1) Biomarker Activity (AID 2284278)). Settings: primary human bronchial epithelial cells.
In short: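 hu bronchial epithelial primary cells, 24 h cpd exposure, ICAM-1 ELISA; gain-of-signal fit vs DMSO baseline.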

SMILES | outcome | AC50
CC(C)C(=O)OCCc1ccccc1 | inactive | –
C[N+](C)(C)CCCNS(=O)(=O)C(F)(F)C(F)(F)C(F)(F)C(F)(F)C(F)(F)C(F)(F)C(F)(F)C(F)(F)F | inactive | –
CCCC(C)C(=O)OCC (configuration not stated) | inactive | –
Nc1nc(N)nc(-c2ccccc2)n1 | inactive | –
O=C(O)C(F)(F)C(F)(F)C(F)(F)C(F)(F)C(=O)O | inactive | –
Oc1ccccc1Cc1ccccc1O | inactive | –
c1ccc(Nc2cccc3ccccc23)cc1 | inactive | 12.7 µM (active)
CC(CCC(=O)O)(c1ccc(O)cc1)c1ccc(O)cc1 | inactive | –
CCCCCCCCCCCC(=O)N(C)CC(=O)O | inactive | –

These compounds were tested on Interferon-inducible T-cell alpha chemoattractant (ITAC), CXCL11 (gene 6373) (assay: BSK_BE3C_ITAC: BioMAP Diversity Plus: BE3C Assay for Interferon-inducible T-cell alpha chemoattractant (ITAC) Biomarker Activity (AID 2284279)). Settings: primary human bronchial epithelial cells.
In short: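 The assay measures I-TAC levels by ELISA in human primary bronchial epithelial cell cultures 24 hours after chemical treatment. Values reflect signal increase over the DMSO baseline.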

SMILES | outcome | AC50
CC(C)C(=O)OCCc1ccccc1 | inactive | –
C[N+](C)(C)CCCNS(=O)(=O)C(F)(F)C(F)(F)C(F)(F)C(F)(F)C(F)(F)C(F)(F)C(F)(F)C(F)(F)F | inactive | –
CCCC(C)C(=O)OCC (configuration not stated) | inactive | –
Nc1nc(N)nc(-c2ccccc2)n1 | inactive | –
O=C(O)C(F)(F)C(F)(F)C(F)(F)C(F)(F)C(=O)O | inactive | –
Oc1ccccc1Cc1ccccc1O | inactive | –
c1ccc(Nc2cccc3ccccc23)cc1 | – | 27.2 µM (active) and 30.3 µM (active)
CC(CCC(=O)O)(c1ccc(O)cc1)c1ccc(O)cc1 | inactive | –
CCCCCCCCCCCC(=O)N(C)CC(=O)O | inactive | –

The compounds below were run on Interleukin-8 (IL8), CXCL8 (gene 3576) (assay: BSK_BE3C_IL8: BioMAP Diversity Plus: BE3C Assay for Interleukin-8 (IL8) Biomarker Activity (AID 2284280)). Settings: primary human bronchial epithelial cells.
In short: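 Measured at 24 h after treatment, IL-8 from human primary bronchial epithelial cells is determined by ELISA, and the response is modelled as increasing relative to DMSO negative control.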

SMILES | outcome | AC50
CC(C)C(=O)OCCc1ccccc1 | inactive | –
C[N+](C)(C)CCCNS(=O)(=O)C(F)(F)C(F)(F)C(F)(F)C(F)(F)C(F)(F)C(F)(F)C(F)(F)C(F)(F)F | – | 18.1 µM (active)
CCCC(C)C(=O)OCC (configuration not stated) | inactive | –
Nc1nc(N)nc(-c2ccccc2)n1 | inactive | –
O=C(O)C(F)(F)C(F)(F)C(F)(F)C(F)(F)C(=O)O | inactive | –
Oc1ccccc1Cc1ccccc1O | inactive | –
c1ccc(Nc2cccc3ccccc23)cc1 | inactive | –
CC(CCC(=O)O)(c1ccc(O)cc1)c1ccc(O)cc1 | inactive | –
CCCCCCCCCCCC(=O)N(C)CC(=O)O | inactive | –

What follows are compounds tested on Epidermal growth factor receptor (EGFR), EGFR (gene 1956) (assay: BSK_BE3C_EGFR: BioMAP Diversity Plus: BE3C Assay for Epidermal growth factor receptor (EGFR) Biomarker Activity (AID 2284281)). Settings: primary human bronchial epithelial cells.
Method: BSK_BE3C is a cell-based, multiplexed-readout assay that uses bronchial epithelial cell, a human lung primary cell, with measurements taken at 24 hours after chemical dosing in a 96-well plate.BSK_BE3C_EGFR is an assay component measured in the BSK_BE3C assay. It measures EGFR antibody related to regulation of gene expression using ELISA technology.Data from the assay component BSK_BE3C_EGFR was analyzed at the endpoint, BSK_BE3C_EGFR, in the positive analysis fitting direction relative to DMSO as the negative control and baseline of activity. Using a type of binding reporter, gain or loss-of-signal activity can be used to understand protein changes. To generalize the intended target to other relatable targets, this assay endpoint is annotated to the 'kinase' intended target family, where the subfamily is 'receptor tyrosine kinase'.
The levels of cell surface (or secreted, indicated by the prefix "s") biomarker endpoints were measured by ELISA. Overt cytotoxicity to cells in confluent adherent cultures (all systems other than the BT system) was assessed by measuring total protein levels using sulforhodamine B (SRB) staining in parallel cultures at the time of biomarker measurements, indicated as SRB endpoints. For proliferation assays for adherent cell types, individual cell types are cultured at sub-confluence and relative cell numbers quantified by SRB staining at time points optimized for each system (48 h: 3C and CASM3C systems; 72 h: BT and HDF3CGF systems; 96 h: SAg system). SRB was performed by staining cells with 0.1% SRB after fixation with 10% TCA and reading wells at 560 nm.Viability and proliferation of PBMC (T cells) was quantified by Alamar Blue reduction for the SAg and BT systems. For PBMC viability (referred to as PBMC Cytotoxicity within the assay endpoint names), cells were plated (75,000/well in a 96-well plate) and then chemical samples added for 1 h before addition of activators, SEB and TSST-1 (20 ng/mL final concentration each). Cells were incubated for 90 h. Then, Alamar Blue (20 uL/well) (Invitrogen, Cat DAL1100) was added for 6 h, and the plates were read with a fluorescence microplate reader at 546/580 nm (excitation/emission). For PBMC proliferation, cells were plated and activated as above but incubated for only 16 h prior to addition of Alamar Blue. Plates were read after 6 h.

SMILES | outcome | AC50
CC(C)C(=O)OCCc1ccccc1 | inactive | –
C[N+](C)(C)CCCNS(=O)(=O)C(F)(F)C(F)(F)C(F)(F)C(F)(F)C(F)(F)C(F)(F)C(F)(F)C(F)(F)F | inactive | –
CCCC(C)C(=O)OCC (configuration not stated) | inactive | –
Nc1nc(N)nc(-c2ccccc2)n1 | inactive | –
O=C(O)C(F)(F)C(F)(F)C(F)(F)C(F)(F)C(=O)O | inactive | –
Oc1ccccc1Cc1ccccc1O | inactive | –
c1ccc(Nc2cccc3ccccc23)cc1 | – | 17.6 µM (active) and 37 µM (active)
CC(CCC(=O)O)(c1ccc(O)cc1)c1ccc(O)cc1 | inactive | –
CCCCCCCCCCCC(=O)N(C)CC(=O)O | inactive | –

The compounds below were run on KRT18 (gene 3875) (assay: BSK_BE3C_Keratin818: BioMAP Diversity Plus: BE3C Assay for Keratin 818 Biomarker Activity (AID 2284282)). Settings: primary human bronchial epithelial cells.
In short: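 In this multiplexed primary-cell system, bronchial epithelial cells were dosed and harvested at 24 h. Keratin 8/18 was determined by ELISA and analysed for increases over DMSO controls.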

SMILES | AC50 | outcome
CC(C)C(=O)OCCc1ccccc1 | 0.522 µM (active) | inactive
C[N+](C)(C)CCCNS(=O)(=O)C(F)(F)C(F)(F)C(F)(F)C(F)(F)C(F)(F)C(F)(F)C(F)(F)C(F)(F)F | – | inactive
CCCC(C)C(=O)OCC (configuration not stated) | – | inactive
Nc1nc(N)nc(-c2ccccc2)n1 | – | inactive
O=C(O)C(F)(F)C(F)(F)C(F)(F)C(F)(F)C(=O)O | – | inactive
Oc1ccccc1Cc1ccccc1O | – | inactive
c1ccc(Nc2cccc3ccccc23)cc1 | 20 µM (active) | –
CC(CCC(=O)O)(c1ccc(O)cc1)c1ccc(O)cc1 | – | inactive
CCCCCCCCCCCC(=O)N(C)CC(=O)O | – | inactive

These compounds were tested on Plasminogen activator inhibitor-1 (PAI1), SERPINE1 (gene 5054) (assay: BSK_CASM3C_PAI1: BioMAP Diversity Plus: CASM3C Assay for Plasminogen activator inhibitor-1 (PAI1) Biomarker Activity (AID 2284284;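 note: PAI-1 protein level measured by ELISA 24 h after dosing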)). Settings: primary human coronary artery smooth muscle cells.

SMILES | outcome
CC(C)C(=O)OCCc1ccccc1 | inactive
C[N+](C)(C)CCCNS(=O)(=O)C(F)(F)C(F)(F)C(F)(F)C(F)(F)C(F)(F)C(F)(F)C(F)(F)C(F)(F)F | inactive
CCCC(C)C(=O)OCC (configuration not stated) | inactive
Nc1nc(N)nc(-c2ccccc2)n1 | inactive
O=C(O)C(F)(F)C(F)(F)C(F)(F)C(F)(F)C(=O)O | inactive
Oc1ccccc1Cc1ccccc1O | inactive
c1ccc(Nc2cccc3ccccc23)cc1 | inactive
CC(CCC(=O)O)(c1ccc(O)cc1)c1ccc(O)cc1 | inactive
CCCCCCCCCCCC(=O)N(C)CC(=O)O | inactive

— PubChem BioAssay (EPA / NIEHS)
